PubChem BioAssay AID1159580 (chemical genetic matrix, 2015)
Hit rate of the full screen: of about 5,500 compounds, about 2,000 (36%) were called active. Not shown: some 18% with an inconclusive outcome. No stated cut-off is given here; in the data, active means normalized growth mostly below about 0.91 (no sharp cut-off); inconclusive means no clear call, values can overlap the other calls; inactive means mostly above about 0.92. Some of the results follow.

Test: chemical genetic growth profiling, strain panel (AID 1159580);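 further: tested at 20 µM; growth read once vehicle control cultures reached saturation at 30 °C; 1 = growth at the plate median or of vehicle wells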
Details: growth OD

Measured: normalized growth

CN(C)CC[C@H](c1ccc(Cl)cc1)c1ccccn1
inactive: S. cerevisiae deletion strains, locus YJR075W, strain HOC1, stronger effect = lower value 0.994 | S. cerevisiae deletion strains, locus YKL009W, strain mrt4, stronger effect = lower value 1.01 | S. cerevisiae deletion strains, locus YKL068W, stronger effect = lower value 0.997 | S. cerevisiae deletion strains, locus YKL085W, strain MDH1 (second series), stronger effect = lower value 0.995 | S. cerevisiae deletion strains, locus YKL085W, strain MDH1, stronger effect = lower value 0.995 | S. cerevisiae deletion strains, locus YKL160W, strain elf1, stronger effect = lower value 0.994 | S. cerevisiae deletion strains, locus YKL190W, strain CNB1, stronger effect = lower value 1 | S. cerevisiae deletion strains, locus YKR001C, strain vps1, stronger effect = lower value 0.989 | S. cerevisiae deletion strains, locus YKR026C, strain gcn3, stronger effect = lower value 1 | S. cerevisiae deletion strains, locus YKR091W, strain srl3, stronger effect = lower value 1.01 | S. cerevisiae deletion strains, locus YLL001W, strain dnm1, stronger effect = lower value 0.991 | S. cerevisiae deletion strains, locus YLL026W, stronger effect = lower value 0.997 | S. cerevisiae deletion strains, locus YLL041C, strain sdh2, stronger effect = lower value 0.992 | S. cerevisiae deletion strains, locus YLR027C, strain aat2, stronger effect = lower value 1 | S. cerevisiae deletion strains, locus YLR039C, strain RIC1, stronger effect = lower value 1.04 | S. cerevisiae deletion strains, locus YLR058C, strain SHM2, stronger effect = lower value 1 | S. cerevisiae deletion strains, locus YLR102C, strain apc9, stronger effect = lower value 0.989 | S. cerevisiae deletion strains, locus YLR113W, strain HOG1, stronger effect = lower value 1.02 | S. cerevisiae deletion strains, locus YLR221C, strain rsa3, stronger effect = lower value 1.01 | S. cerevisiae deletion strains, locus YLR258W, strain gsy2, stronger effect = lower value 0.993 | S. cerevisiae deletion strains, locus YLR262C, strain YPT6 (second series), stronger effect = lower value 1.01 | S. cerevisiae deletion strains, locus YLR262C, strain YPT6, stronger effect = lower value 1 | S. cerevisiae deletion strains, locus YLR268W, strain sec22, stronger effect = lower value 0.965 | S. cerevisiae deletion strains, locus YLR320W, strain mms22, stronger effect = lower value 0.997 | S. cerevisiae deletion strains, locus YLR330W, strain CHS5, stronger effect = lower value 1.01 | S. cerevisiae deletion strains, locus YLR342W, strain FKS1 (second series), stronger effect = lower value 1.02 | S. cerevisiae deletion strains, locus YLR342W, strain FKS1, stronger effect = lower value 1 | S. cerevisiae deletion strains, locus YLR357W, strain rsc2, stronger effect = lower value 0.959 | S. cerevisiae deletion strains, locus YLR370C, strain arc18, stronger effect = lower value 1 | S. cerevisiae deletion strains, locus YLR371W, strain rom2, stronger effect = lower value 0.991 | S. cerevisiae deletion strains, locus YLR384C, strain iki3, stronger effect = lower value 0.996 | S. cerevisiae deletion strains, locus YLR418C, strain cdc73, stronger effect = lower value 0.994 | S. cerevisiae deletion strains, locus YML016C, strain PPZ1, stronger effect = lower value 1 | S. cerevisiae deletion strains, locus YML032C, strain rad52, stronger effect = lower value 0.966 | S. cerevisiae deletion strains, locus YML120C, strain ndi1, stronger effect = lower value 1.01 | S. cerevisiae deletion strains, locus YML124C, strain tub3, stronger effect = lower value 0.994 | S. cerevisiae deletion strains, locus YMR058W, strain fet3, stronger effect = lower value 1 | S. cerevisiae deletion strains, locus YMR078C, strain ctf18, stronger effect = lower value 0.993 | S. cerevisiae deletion strains, locus YMR125W, strain sto1, stronger effect = lower value 0.997 | S. cerevisiae deletion strains, locus YMR129W, stronger effect = lower value 1 | S. cerevisiae deletion strains, locus YMR205C, strain PFK2, stronger effect = lower value 1.02 | S. cerevisiae deletion strains, locus YMR223W, strain ubp8, stronger effect = lower value 1.01 | S. cerevisiae deletion strains, locus YMR231W, strain pep5, stronger effect = lower value 0.993 | S. cerevisiae deletion strains, locus YMR263W, strain SAP30, stronger effect = lower value 1.02 | S. cerevisiae deletion strains, locus YMR307W, strain GAS1, stronger effect = lower value 0.99 | S. cerevisiae deletion strains, locus YNL067W, strain RPL9B, stronger effect = lower value 0.999 | S. cerevisiae deletion strains, locus YNL071W, strain lat1, stronger effect = lower value 0.998 | S. cerevisiae deletion strains, locus YNL128W, strain TEP1, stronger effect = lower value 1.01 | S. cerevisiae deletion strains, locus YNL153C, strain GIM3, stronger effect = lower value 0.992 | S. cerevisiae deletion strains, locus YNL183C, strain NPR1, stronger effect = lower value 0.956 | S. cerevisiae deletion strains, locus YNL209W, strain ssb2, stronger effect = lower value 1 | S. cerevisiae deletion strains, locus YNL233W, strain BNI4, stronger effect = lower value 1.01 | S. cerevisiae deletion strains, locus YNL248C, strain rpa49, stronger effect = lower value 0.945 | S. cerevisiae deletion strains, locus YNL250W, strain rad50, stronger effect = lower value 0.977 | S. cerevisiae deletion strains, locus YNL271C, strain bni1, stronger effect = lower value 0.988 | S. cerevisiae deletion strains, locus YNL298W, strain CLA4, stronger effect = lower value 0.996 | S. cerevisiae deletion strains, locus YNL307C, strain MCK1, stronger effect = lower value 1 | S. cerevisiae deletion strains, locus YNL322C, strain KRE1 (second series), stronger effect = lower value 1.02 | S. cerevisiae deletion strains, locus YNL322C, strain KRE1, stronger effect = lower value 1 | S. cerevisiae deletion strains, locus YNR049C, strain mso1, stronger effect = lower value 0.996 | S. cerevisiae deletion strains, locus YNR052C, strain pop2, stronger effect = lower value 0.989 | S. cerevisiae deletion strains, locus YOL006C, strain TOP1, stronger effect = lower value 1 | S. cerevisiae deletion strains, locus YOL012C, strain htz1 0.629 | S. cerevisiae deletion strains, locus YOL147C, strain pex11, stronger effect = lower value 0.991 | S. cerevisiae deletion strains, locus YOR001W, strain rrp6, stronger effect = lower value 0.987 | S. cerevisiae deletion strains, locus YOR061W, strain CKA2, stronger effect = lower value 1.01 | S. cerevisiae deletion strains, locus YOR069W, strain VPS5, stronger effect = lower value 1 | S. cerevisiae deletion strains, locus YOR070C, strain gyp1, stronger effect = lower value 0.997 | S. cerevisiae deletion strains, locus YOR080W, strain dia2, stronger effect = lower value 0.997 | S. cerevisiae deletion strains, locus YOR083W, strain WHI5, stronger effect = lower value 0.997 | S. cerevisiae deletion strains, locus YOR106W, strain vam3, stronger effect = lower value 1.01 | S. cerevisiae deletion strains, locus YOR136W, strain idh2, stronger effect = lower value 0.992 | S. cerevisiae deletion strains, locus YOR144C, strain elg1, stronger effect = lower value 0.988 | S. cerevisiae deletion strains, locus YOR184W, strain ser1, stronger effect = lower value 1.02 | S. cerevisiae deletion strains, locus YOR231W, strain MKK1, stronger effect = lower value 0.998 | S. cerevisiae deletion strains, locus YOR265W, strain rbl2, stronger effect = lower value 1 | S. cerevisiae deletion strains, locus YOR270C, strain vph1, stronger effect = lower value 1.01 | S. cerevisiae deletion strains, locus YOR290C, strain snf2, stronger effect = lower value 0.998 | S. cerevisiae deletion strains, locus YOR316C, strain cot1, stronger effect = lower value 0.995 | S. cerevisiae deletion strains, locus YPL051W, strain arl3, stronger effect = lower value 1.01 | S. cerevisiae deletion strains, locus YPL055C, strain LGE1, stronger effect = lower value 1.02 | S. cerevisiae deletion strains, locus YPL078C, strain atp4, stronger effect = lower value 0.989 | S. cerevisiae deletion strains, locus YPL106C, strain sse1, stronger effect = lower value 1.01 | S. cerevisiae deletion strains, locus YPL240C, strain hsp82, stronger effect = lower value 0.997 | S. cerevisiae deletion strains, locus YPL241C, strain CIN2, stronger effect = lower value 1 | S. cerevisiae deletion strains, locus YPL256C, strain CLN2, stronger effect = lower value 0.985 | S. cerevisiae deletion strains, locus YPR119W, strain clb2, stronger effect = lower value 0.989 | S. cerevisiae deletion strains, locus YPR141C, strain kar3, stronger effect = lower value 0.98 | S. cerevisiae deletion strains, locus YPR163C, strain tif3, stronger effect = lower value 0.992 | S. cerevisiae deletion strains, locus YPR167C, strain met16, stronger effect = lower value 0.994 | S. cerevisiae deletion strains, strain wtn01, stronger effect = lower value 0.995 | S. cerevisiae strains, strain wild type, stronger effect = lower value 1.01
